The list is not random: actives were taken first. Their share in the collection is about 7.7%.
FMDV inh = High Throughput Screening for Foot and Mouth Disease Virus Antivirals. FMDV antiviral cell-based qHTS. Potency, µM (top dose mostly 57.9 µM), without a hit: at the top dose activity change, negative = inhibition, usual class: inhibitors. hit rate 1.2% among 410,000; calls by dose curve; tested in HEK293T cells; further: read-out not given here; potency means the concentration at half of the fitted maximal effect; nearly all actives have a fitted effect of over 45% in size
RE007 growth inh = qHTS Assay for Inhibitors of the HIV-1 protein Vpr; AID 651644, 2012; hit rate 0.21% among 360,000; Potency, µM (series often up to 92.2 µM), for inactives: at the top dose activity change, negative = less growth, actives largely listed as inhibitors; S. pombe RE007 Vpr strain, BacTiter-Glo ATP luminescence, 24 h; active means well fitted falling curve with a large enough effect; inconclusive means small, poorly fitted or top-dose-only effect; inactive means no such curve, though single readings can be large or run the other way; further: potency means the concentration at half of the fitted maximal effect; nearly all actives have a fitted effect of over 50% in size
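Fission yeast RE007 carrying one integrated HIV-1 vpr copy, seeded at OD 0.01 in PMG+AL medium with 23 nL pinned compound. Grown 24 h at 30 degrees; viability read by BacTiter-Glo luminescence after 5 min.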
HCMV antiviral = qHTS Assay for inhibitors of the human cytomegalovirus (HCMV); AID 1259415, 2018; activity change, negative = inhibition, % at 57.5 µM; hit rate 4.5% among 410,000; HFF cells, HCMV-luciferase reporter, 72 h; active compounds read low; in the data active means activity change below about -60%; inconclusive means no clear call, values can overlap the other calls; inactive means above about -39%
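Inhibition of viral replication was scored as loss of reporter luminescence in HFFs infected with HCMV-luciferase (MOI 1 PFU/cell) for 72 h; compounds tested at 2 doses, normalized to buffer and Salinomycin controls.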
Sm TGR block = qHTS Assay for the Inhibitors of Schistosoma Mansoni Peroxiredoxins | Schistosoma mansoni thioredoxin glutathione reductase (TGR), Q962Y6 | purified TGR, DTNB reduction, TNB absorbance 405 nm | Potency, µM (titrated, usually from 114 µM), inactives show at the highest dose activity change, negative = inhibition, most hits filed as inhibitors | hit rate 3% among 360,000 | AID 485364, 2010; further: potency means the concentration at half of the fitted maximal effect; nearly all actives have a fitted effect of over 60% in size
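Kinetic colorimetric format: TGR-catalysed, NADPH-driven DTNB reduction monitored via TNB absorbance. Enzyme dispensed at 20 nM; compound exposure 15 min at room temperature before reaction start.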
TbPYK inhibitor = qHTS of Trypanosoma Brucei Inhibitors. Potency, µM (highest dose often 76.8 µM), for the others: at the highest dose activity, negative = inhibition, most hits filed as inhibitors. pyruvate kinase (Trypanosoma brucei), Q57TT1. hit rate 0.12% among 410,000. TbPYK enzyme, Kinase-Glo Plus ATP luminescence, 45 min. AID 624173, 2012; further: potency means the concentration at half of the fitted maximal effect; nearly all actives have a fitted effect of over 50% in size
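T. brucei PYK with substrate was exposed to pin-transferred compounds across a concentration series, then started with 130 uM ADP (final). After 45 min at room temperature, Kinase-Glo Plus luminescence was read, normalized and curve-fitted.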
Giardia FBPA inh = qHTS Assay for Inhibitors of Fructose-1,6-bisphosphate Aldolase from Giardia Lamblia; Potency, µM (titrated, usually from 59.6 µM), for inactives: at the top dose activity, negative = inhibition, usual class: inhibitors; hit rate 0.71% among 290,000; A8B2U2; purified Giardia FBPA; further: potency means the concentration at half of the fitted maximal effect; nearly all actives have a fitted effect of over 55% in size
Target sequence (A8B2U2 whole entry, looked up): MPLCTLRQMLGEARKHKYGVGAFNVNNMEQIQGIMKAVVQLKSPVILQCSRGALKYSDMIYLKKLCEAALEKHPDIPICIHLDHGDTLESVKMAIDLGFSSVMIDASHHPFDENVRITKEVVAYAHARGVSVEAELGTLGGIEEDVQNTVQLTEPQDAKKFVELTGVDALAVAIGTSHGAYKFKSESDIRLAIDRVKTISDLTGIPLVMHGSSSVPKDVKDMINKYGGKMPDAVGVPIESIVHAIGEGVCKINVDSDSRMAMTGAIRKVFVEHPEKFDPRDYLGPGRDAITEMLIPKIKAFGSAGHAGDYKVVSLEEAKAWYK
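40 nM FBPA preincubated 10 min at RT with compound (up to 57.5 uM final), then substrate plus GAPDH/TPI/NAD/arsenate coupling and diaphorase/resazurin added. Fluorescence read after 20 min at RT, 525/598 nm.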
Numbers without * were called inactive; ? = inconclusive; . = no result shown; [ ] = another dose, or the depositor's remark. Unless noted, the call rests on the fitted dose curve; in most records, active means well fitted curve in the direction sought with a large enough effect; inconclusive means small, poorly fitted or top-dose-only effect, or another doubt; inactive means no such curve, though single readings can be large; an effect the other way counts as inactive or inconclusive. On the % scale 0 is the no-effect control and ±100 the full control effect.

SMILES	FMDV inh	RE007 growth inh	HCMV antiviral	Sm TGR block	TbPYK inhibitor	Giardia FBPA inh
CC(C)CNc1ncnc2c1ncn2[C@H]1CN(Cc2ccncc2)C[C@@H](CO)O1	-13%	7%[18.4 µM]	-35	.	-7%	.
C/C(=N\N1CCCCC1c1cccnc1)c1c(O)n(C2CCCCC2)c(=S)[nH]c1=O (stereo unspecified)	-29%	-18%	-103*	-11%	-15%	-4%
N#Cc1cc2c([nH]c1=O)CCCC2	-13%	11%	-19	9%	-4%	4%
C#CC[N+]1(CC#Cc2ccc(C#CC[N+]3(CC#C)CCOCC3)cc2)CCOCC1	15%	-10%	.	0%	-3%	-4%
O=[N+]([O-])c1cc(Oc2cccnc2)cc([N+](=O)[O-])c1	-7%	0%	-30	-13%	4%	-2%
Cc1ccc(NC(=O)CCS(=O)(=O)c2cccc3nonc23)cc1Cl	-16%	7%	?	-35%	-5%	-5%
CCCCN(C)C(=O)CS(=O)(=O)Cc1nc(-c2cccc(OC)c2)oc1C	-18%	18%	-33	22µM*	-7%	9%
O=[N+]([O-])c1ccc(O)c(C=Nc2ccc3oc(Cc4ccc(Cl)cc4)nc3c2)c1	.	.	.	50µM*	.	?
CCC(C)(C)c1ccc(OCCCC[n+]2ccccc2)c(C(C)(C)CC)c1	32µM*	?	-98*	0%	-2%	0%
O=C(CCCSc1ccccc1)Nc1nc(-c2ccccn2)cs1	-6%	?	-1	-6%	6%	6%
COc1ccc(Oc2cc(NC(=O)c3nn(C)cc3[N+](=O)[O-])cc([N+](=O)[O-])c2)cc1	?	13%	-110*	-23%	0%	-3%
CCn1c(=NC(=O)c2ccc3c(c2)OCCO3)sc2c(C)ccc(OC)c21	?	.	-16	-7%	5%	.
CCOC(=O)N1CCN(C(=O)c2ccc(S(=O)(=O)Nc3ccc(C)cc3)cc2)CC1	-25%	-17%	-69*	.	-5%	.
O=C(c1ccc(NS(=O)(=O)c2cccc(F)c2)cc1)N1CCCC1	12%	0%	-12	-13%	0%	.
Cc1nc2ccccc2c(N)c1C(=O)/C=C/c1ccccc1	18µM*	-1%	-99*	0%	0%	1%
Cc1ccc(F)cc1-c1cc(C(=O)NCc2cc(C(F)(F)F)cc(C(F)(F)F)c2)[nH]n1	-10%	0%	15	.	-3%	.
CC(=O)Nc1c([N+](=O)[O-])cc2[nH]c(=O)[nH]c2c1[N+](=O)[O-]	-4%	25%	-12	50µM*	-4%	-30%
COc1ccc(-c2cncnc2N)cc1OC	?	1%	-18	.	-9%	.
COc1ccccc1N1CCN(C(=O)CCCn2c(=S)[nH]c3ccccc3c2=O)CC1	25µM*	-12%	-15	.	-10%	.
CCC(=NCCC(c1ccccc1)c1ccccc1)c1c(O)n(C)c(=O)n(C)c1=O	?	2%	-11	7%	-2%	1%
Cc1ccc(S(=O)(=O)Nc2nc3ccccc3nc2NCc2ccco2)cc1	.	-2%	39	13µM*	-5%	-16%
Cn1ccc2c(-c3ccc(C(=O)O)cc3)cc3c(c21)C1CCC3C1 (stereo unspecified)	6%	45µM*	43	.	2%	.
COc1cccc(CNC(=O)CCC2CCCN(C3CCOCC3)C2)c1 (stereo unspecified)	-11%	2%	.	4.5µM*	-1%	0%
COc1cccc(CN2C(=O)c3ccccc3Sc3ccc(C(=O)NCCc4ccc(Cl)cc4)cc32)c1	8%	.	9	6%	5%	.
Cc1c(C(=O)NCc2ccccc2Cl)sc2nc3n(c(=O)c12)CCCC3	33%	.	?	6%	0%	.
Cc1nc2ccc(NC(=O)c3ccc(Cl)c(S(=O)(=O)N(C)c4ccccc4)c3)cc2s1	8.9µM*	0%	-101*	3%	3%	0%
COc1ccc(S(=O)(=O)N2CCN(C(=O)/C=C/c3ccco3)CC2)cc1	-23%	-5%	-39	8.9µM*	-16%	.
